# Measured values taken from PubChem BioAssay (NCATS).
# Values joined by “and” are separate entries in the source; they are usually repeats but may differ in a detail not shown here. Identical values can stand only once. Inconclusive results are not listed. Entries that show only a call come without a potency. Active and inactive are the calls of the source. Unless noted, calls follow the shape of the dose curve; as a rule, active = well fitted curve in the direction sought with a large enough effect; inconclusive = small, poorly fitted or top-dose-only effect, or another doubt; inactive = no such curve, though single readings can be large; an effect the other way counts as inactive or inconclusive.
# Columns and labels:
# [1] = target: Thyroid hormone receptor beta (Homo sapiens) (UniProt P10828); experiment: qHTS assay for small molecule agonists of thyroid hormone receptor beta signaling (AID 588545; calls by dose curve); details: TR-UAS-bla GripTite HEK 293, beta-lactamase ratio, agonist mode, 18 h, percent of T3 response, DMSO as zero; series mostly up to 76.7 µM
# Sequence of Thyroid hormone receptor beta (Homo sapiens) (P10828 whole entry, looked up): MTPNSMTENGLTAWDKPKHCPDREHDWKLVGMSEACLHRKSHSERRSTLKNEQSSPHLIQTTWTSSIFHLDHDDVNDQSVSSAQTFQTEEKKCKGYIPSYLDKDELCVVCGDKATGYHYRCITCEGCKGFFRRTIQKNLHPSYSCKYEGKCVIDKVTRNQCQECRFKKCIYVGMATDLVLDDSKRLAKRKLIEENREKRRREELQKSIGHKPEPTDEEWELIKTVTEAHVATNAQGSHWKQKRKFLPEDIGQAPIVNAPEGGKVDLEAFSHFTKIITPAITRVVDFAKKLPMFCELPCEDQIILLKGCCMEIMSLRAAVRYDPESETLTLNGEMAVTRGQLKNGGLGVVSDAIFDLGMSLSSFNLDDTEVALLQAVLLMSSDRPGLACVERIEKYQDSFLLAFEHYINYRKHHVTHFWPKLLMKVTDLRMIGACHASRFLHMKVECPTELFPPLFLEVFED
# How it was run: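 Cells (2500/well) were seeded, incubated 4 hrs at 37 C, dosed with a compound series, incubated 18 hrs, loaded with CCF4 dye for 2 hrs at RT, then read for fluorescence. Data were scaled between DMSO (0%) and 10 nM T3 (100%).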
# [2] = target: Thyroid hormone receptor beta (Homo sapiens) (UniProt P10828); experiment: qHTS assay for small molecule antagonists of thyroid hormone receptor beta signaling (AID 588547; active = well fitted inhibition curve with a large enough effect in the signal ratio, with a control signal flat, not every such curve was filed as active; the % refers to the signal ratio;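 also: cells stimulated with 0.4 nM T3 agonist during compound exposure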); details: TR-UAS-bla HEK293, beta-lactamase ratio, antagonist mode, 18 h
# How it was run: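 TR-UAS-bla GripTite HEK293 cells in 2% charcoal/dextran FBS medium; compounds 0.59 nM to 92 uM with T3 at 0.4nM final, 18 h at 37 C. Beta-lactamase read by CCF4 fluorescence (460/530 nm); Hill fits gave IC50 and efficacy.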
# [3] = target: Voltage-gated inwardly rectifying potassium channel KCNH2 (Homo sapiens) (UniProt Q12809); experiment: qHTS Assay for Small Molecule Inhibitors of the Human hERG Channel Activity (AID 588834); details: U2OS BacMam hERG, FluxOR thallium flux fluorescence; series mostly up to 46.1 µM;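 also: lower thallium flux fluorescence means stronger hERG block; nearly all actives have a fitted effect of over 50% in size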; also: potency is read from the fitted curve at half-maximal effect
# Sequence of Voltage-gated inwardly rectifying potassium channel KCNH2 (Homo sapiens) (Q12809 whole entry, looked up): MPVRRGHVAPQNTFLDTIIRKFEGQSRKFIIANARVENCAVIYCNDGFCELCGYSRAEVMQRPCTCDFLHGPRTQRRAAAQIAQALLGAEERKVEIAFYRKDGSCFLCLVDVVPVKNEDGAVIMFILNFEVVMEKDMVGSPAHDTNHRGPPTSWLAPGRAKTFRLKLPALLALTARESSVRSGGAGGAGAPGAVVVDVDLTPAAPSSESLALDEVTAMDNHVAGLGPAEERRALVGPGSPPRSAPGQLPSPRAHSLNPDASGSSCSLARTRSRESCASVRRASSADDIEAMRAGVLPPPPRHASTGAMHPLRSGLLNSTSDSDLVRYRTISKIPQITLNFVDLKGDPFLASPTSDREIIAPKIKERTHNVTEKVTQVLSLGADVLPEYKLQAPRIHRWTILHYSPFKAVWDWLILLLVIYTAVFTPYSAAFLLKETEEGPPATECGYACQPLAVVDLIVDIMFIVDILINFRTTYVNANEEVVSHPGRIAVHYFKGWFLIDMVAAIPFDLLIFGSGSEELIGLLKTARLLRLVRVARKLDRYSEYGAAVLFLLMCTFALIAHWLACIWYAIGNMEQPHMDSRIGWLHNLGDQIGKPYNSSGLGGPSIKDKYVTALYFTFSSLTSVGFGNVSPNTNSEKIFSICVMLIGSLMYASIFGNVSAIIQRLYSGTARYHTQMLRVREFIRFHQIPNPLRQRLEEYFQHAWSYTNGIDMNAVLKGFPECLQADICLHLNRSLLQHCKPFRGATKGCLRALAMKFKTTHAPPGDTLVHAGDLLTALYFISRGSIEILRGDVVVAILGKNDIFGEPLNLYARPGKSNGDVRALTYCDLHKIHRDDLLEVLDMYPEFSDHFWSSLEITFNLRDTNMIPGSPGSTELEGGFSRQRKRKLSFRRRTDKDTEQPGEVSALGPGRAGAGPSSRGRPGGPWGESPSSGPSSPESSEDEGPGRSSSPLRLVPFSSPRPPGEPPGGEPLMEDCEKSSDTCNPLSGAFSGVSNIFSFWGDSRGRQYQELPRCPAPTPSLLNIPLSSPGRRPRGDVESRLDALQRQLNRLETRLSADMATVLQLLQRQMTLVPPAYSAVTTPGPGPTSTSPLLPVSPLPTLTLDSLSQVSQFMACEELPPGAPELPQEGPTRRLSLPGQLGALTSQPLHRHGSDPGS
# How it was run: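 hERG-BacMam U2OS, 2000 cells/well; 0.7X FluxOR loading 1 hr RT dark; cpd ~10 min 37 °C; stim buffer; FDSS fluorescence 2 min @ 1 s; AC50 Hill fit.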
# [4] = target: Luciferin 4-monooxygenase (Photinus pyralis) (UniProt P08659); experiment: Biochemical firefly luciferase enzyme assay for NPC (AID 624030);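 also: purified P. pyralis luciferase at 10 nM with luciferin and ATP substrate; nearly all actives have a fitted effect of over 70% in size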; details: purified P. pyralis luciferase, luminescence, 5 min; series mostly up to 58.6 µM
# Sequence of Luciferin 4-monooxygenase (Photinus pyralis) (P08659 whole entry, looked up): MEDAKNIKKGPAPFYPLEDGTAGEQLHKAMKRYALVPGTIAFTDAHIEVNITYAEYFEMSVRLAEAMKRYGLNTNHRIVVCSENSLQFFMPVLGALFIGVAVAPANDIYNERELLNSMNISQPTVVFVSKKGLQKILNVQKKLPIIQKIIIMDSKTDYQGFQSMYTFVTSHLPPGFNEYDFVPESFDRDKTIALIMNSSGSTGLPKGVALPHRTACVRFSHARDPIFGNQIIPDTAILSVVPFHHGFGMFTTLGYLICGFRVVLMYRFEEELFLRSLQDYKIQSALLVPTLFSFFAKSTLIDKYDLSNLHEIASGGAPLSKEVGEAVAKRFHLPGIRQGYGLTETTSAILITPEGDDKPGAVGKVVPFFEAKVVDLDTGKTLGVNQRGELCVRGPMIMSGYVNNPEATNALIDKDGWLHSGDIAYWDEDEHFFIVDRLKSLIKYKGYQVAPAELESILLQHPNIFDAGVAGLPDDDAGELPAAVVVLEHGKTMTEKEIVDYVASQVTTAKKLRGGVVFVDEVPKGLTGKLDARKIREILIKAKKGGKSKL
# How it was run: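 Purified P. pyralis luciferase at 10 nM in 50 mM Tris Acetate (final), luminescence read within 5 minutes of enzyme addition to compounds. Activity normalised to PTC124 versus DMSO; concentration-response curves classed by r2, magnitude and activity.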
# [5] = S16 Schwann cell PMP22 intronic element firefly luciferase assay (AID 624032); details: S16 rat Schwann cells, PMP22 element FLuc, 24 h; series mostly up to 57.5 µM; also: nearly all actives have a fitted effect of over 30% in size; also: potency is read from the fitted curve at half-maximal effect
# How it was run: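 Rat S16 Schwann cells stably carrying firefly luciferase driven by a PMP22 intronic element, in 10% FBS, treated 24 h at 37 C. ONE-Glo luminescence normalized to PTC124 control and DMSO (0%); curves classed by r2, magnitude and activity.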
# [6] = qHTS assay for small molecule agonists of retinoid X receptor alpha signaling (AID 588544; calls by dose curve); details: HEK293T RXRa-UAS-bla, beta-lactamase reporter, 18 h; 530 nm emission
# [7] = target: Retinoic acid receptor RXR-alpha (Homo sapiens) (UniProt P19793); experiment: as above; details: HEK293T RXRa-UAS-bla, beta-lactamase reporter, 18 h; series mostly up to 76.7 µM
# Sequence of Retinoic acid receptor RXR-alpha (Homo sapiens) (P19793 whole entry, looked up): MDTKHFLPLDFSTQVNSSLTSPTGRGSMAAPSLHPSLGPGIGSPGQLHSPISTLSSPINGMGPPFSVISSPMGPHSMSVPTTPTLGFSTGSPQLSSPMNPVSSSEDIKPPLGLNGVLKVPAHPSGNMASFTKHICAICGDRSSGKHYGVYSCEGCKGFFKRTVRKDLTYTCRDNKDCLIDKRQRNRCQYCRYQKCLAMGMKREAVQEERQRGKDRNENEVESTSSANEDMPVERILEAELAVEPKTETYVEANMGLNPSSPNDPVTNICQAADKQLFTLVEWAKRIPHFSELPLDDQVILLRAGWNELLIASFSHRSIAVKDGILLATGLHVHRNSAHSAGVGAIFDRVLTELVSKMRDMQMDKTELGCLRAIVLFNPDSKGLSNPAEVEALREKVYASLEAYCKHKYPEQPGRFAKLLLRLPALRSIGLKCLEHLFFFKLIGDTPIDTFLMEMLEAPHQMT
# [8] = qHTS assay for small molecule antagonists of retinoid X receptor alpha signaling (AID 588546; active = well fitted inhibition curve with a large enough effect in the signal ratio, with a control signal flat, not every such curve was filed as active; the % refers to the signal ratio; also: potency is read from the fitted curve at half-maximal effect;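 as to max response: cells stimulated with 9-cis-retinoic acid as agonist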); details: HEK293T RXRa-UAS-bla, beta-lactamase ratio, antagonist mode; measured here: W530 green channel, cytotoxicity proxy
# How it was run: (§1)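 Beta-lactamase reporter inhibition, read as CCF4 fluorescence ratio (ex 405, em 460/530 nm) after 2 h at RT. HEK293T UAS-bla cells, 2500/well, were stimulated with 9-cis-RA at 500 or 100 nM final alongside test compound for 18 h at 37 C.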
# [9] = target: Retinoic acid receptor RXR-alpha (Homo sapiens) (UniProt P19793); experiment: as above; details: HEK293T RXRa-UAS-bla, beta-lactamase ratio, antagonist mode
# How it was run: as §1
# [10] = S16 Schwann cell viability assay (CellTiter-Glo assay) (AID 624031); details: S16 rat Schwann cells viability, 24 h; series mostly up to 57.5 µM; also: nearly all actives have a fitted effect of over 70% in size; also: potency is read from the fitted curve at half-maximal effect
# How it was run: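 Native S16 Schwann cells (rat), serum-containing medium, overnight attachment then 24 h drug exposure at 37 °C/5% CO2. CellTiter-Glo ATP signal; normalized to cell-free and vehicle wells.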
smiles,measurement,setting,value
Oc1c(I)cc(Cl)c2cccnc12,outcome,[1],inactive
same,activity change % (negative = inhibition),[2],-33.1% (inactive)
same,Potency,[3],inactive
same,Potency,[4],inactive
same,Potency,[5],11.4 µM (active)
CN(C)/N=N/c1nc[nH]c1C(N)=O,max response,[6],27.5%
same,outcome,[7],inactive
same,outcome,[1],inactive
same,max response,[8],-0.507%
same,max response,[9],17.7% (inactive)
same,activity change % (negative = inhibition),[2],-19.3% (inactive)
same,Potency,[3],inactive
same,Potency,[4],inactive
same,Potency,[10],inactive
same,Potency,[5],inactive
CC/C(=C(/CC)c1ccc(O)cc1)c1ccc(O)cc1,max response,[6],-0.375%
same,outcome,[7],inactive
same,outcome,[1],inactive
same,Potency,[10],inactive
CCCSS/C(CCO)=C(\C)N(C=O)Cc1cnc(C)nc1N,Potency,[3],11.2 µM (active)
CC1(C)O[C@@H]2C[C@H]3[C@@H]4CCC5=CC(=O)CC[C@]5(C)[C@@]4(F)[C@@H](O)C[C@]3(C)[C@]2(C(=O)CCl)O1,Potency,[3],inactive
CC(=O)Oc1ccc(C(c2ccc(OC(C)=O)cc2)c2ccccn2)cc1,activity change % (negative = inhibition),[2],5.36% (inactive)
same,Potency,[3],inactive
same,Potency,[4],inactive
same,Potency,[10],inactive
O=C(O)CCCCC(=O)O,max response,[6],-28.1%
same,outcome,[7],inactive
same,activity change % (negative = inhibition),[2],0.209% (inactive)
same,Potency,[3],inactive
same,Potency,[4],inactive
same,Potency,[10],inactive
same,Potency,[5],inactive
COc1ccc(OC)c(C(O)CNC(=O)CN)c1 (stereo not given),Potency,[3],inactive
Nc1ccc(C(=O)O)cc1,max response,[6],0.621%
same,outcome,[7],inactive
same,outcome,[1],inactive
same,max response,[8],14.8%
same,max response,[9],-5.07% (inactive)
same,activity change % (negative = inhibition),[2],15.2% (inactive)
same,Potency,[3],inactive
same,Potency,[4],inactive
same,Potency,[10],inactive
same,Potency,[5],inactive
NC(=NCCCCCCN=C(N)/N=C(\N)Nc1ccc(Cl)cc1)/N=C(\N)Nc1ccc(Cl)cc1,outcome,[1],inactive
same,max response,[8],21.2%
same,Potency,[9],39.8 µM (active)
same,Potency,[3],inactive
same,Potency,[4],inactive
CCCCCCc1ccc(O)cc1O,max response,[6],-14.8% and 0.183%
same,outcome,[7],inactive
same,outcome,[1],inactive
same,max response,[8],0.899% and 2.91%
same,max response,[9],-14.1% (inactive) and -8.39% (inactive)
same,activity change % (negative = inhibition),[2],-14.5% (inactive) and -21.9% (inactive)
same,Potency,[3],inactive
same,Potency,[4],inactive
same,Potency,[10],inactive
same,Potency,[5],inactive
O=C(OCC(O)CO)c1ccccc1Nc1ccnc2cc(Cl)ccc12 (stereo not given),Potency,[3],inactive
NC(=O)CC[C@@H]1NC(=O)[C@H](Cc2ccccc2)NC(=O)[C@H](Cc2ccc(O)cc2)NC(=O)CCSSC[C@@H](C(=O)N2CCC[C@H]2C(=O)N[C@@H](CCCN=C(N)N)C(=O)NCC(N)=O)NC(=O)[C@H](CC(N)=O)NC1=O,Potency,[3],inactive
O=c1c(-c2ccccc2)c1-c1ccccc1,Potency,[3],inactive
same,Potency,[4],inactive
same,Potency,[10],inactive
same,Potency,[5],3.22 µM (active)
C#C[C@]1(O)CC[C@H]2[C@@H]3CCc4cc(OC5CCCC5)ccc4[C@H]3CC[C@@]21C,Potency,[3],inactive
same,Potency,[4],inactive
same,Potency,[10],32.2 µM (active)
CCOC(=O)OC(C)OC1=C(C(=O)Nc2ccccn2)N(C)S(=O)(=O)c2ccccc21 (stereo not given),Potency,[3],inactive
same,Potency,[4],inactive
same,Potency,[10],inactive
O=C1OC2(c3ccc(O)cc3Oc3cc(O)ccc32)c2ccccc21,Potency,[3],0.631 µM (active)
same,Potency,[4],inactive
O=C1[C@H]2CCCC[C@H]2C(=O)N1CCCCN1CCN(c2nsc3ccccc23)CC1,Potency,[3],5.01 µM (active)
same,Potency,[4],inactive
same,Potency,[10],32.2 µM (active)
COc1c2occc2c(OC)c2c(=O)cc(C)oc12,Potency,[3],inactive
same,Potency,[4],inactive
same,Potency,[10],inactive
COc1cc(OC)cc(OC)c1,Potency,[3],inactive
same,Potency,[4],inactive
same,Potency,[10],inactive
same,Potency,[5],inactive
CC(=O)N/N=C/c1ccc([N+](=O)[O-])o1,Potency,[3],inactive
same,Potency,[4],inactive
CCCCCCCCCCCCCCNCCO,Potency,[3],inactive
same,Potency,[4],inactive
same,Potency,[10],inactive
C[C@]12C=CC(=O)C=C1[C@@H](F)C[C@@H]1[C@@H]2[C@@H](O)C[C@@]2(C)[C@H]1CC[C@]2(O)C(=O)CO,Potency,[3],inactive
same,Potency,[4],inactive
CNCCC=C1c2ccccc2CCc2ccccc21,Potency,[3],7.94 µM (active)
same,Potency,[4],inactive
same,Potency,[10],10.2 µM (active)
same,Potency,[5],11.4 µM (active)
OC(CCN1CCCCC1)(c1ccccc1)c1ccccc1,Potency,[3],14.1 µM (active)
same,Potency,[4],inactive
same,Potency,[10],inactive
same,Potency,[5],inactive
CCCCCCCCCCCCCCCC[N+](C)(C)CCN(Cc1ccc(OC)cc1)c1ncccn1,Potency,[3],1.41 µM (active)
same,Potency,[4],inactive
CCOC(=O)/C=C(C)/C=C/C=C(C)/C=C/c1c(C)cc(OC)c(C)c1C,Potency,[3],inactive
same,Potency,[4],inactive
same,Potency,[10],inactive
C#C[C@]1(OC(C)=O)CC[C@H]2[C@@H]3CCC4=C[C@@H](OC(C)=O)CC[C@@H]4[C@H]3CC[C@@]21C,Potency,[3],inactive
same,Potency,[4],inactive
same,Potency,[10],inactive
CCCCOc1ccc(C(=O)CCN2CCCCC2)cc1,Potency,[3],10 µM (active)
same,Potency,[4],inactive
same,Potency,[10],inactive
NC(CO)(CO)CO,Potency,[3],inactive
same,Potency,[4],inactive
same,Potency,[10],inactive
same,Potency,[5],inactive
CN1CCC(=C2c3ccccc3Sc3ccccc32)CC1,Potency,[3],4.47 µM (active)
same,Potency,[4],inactive
same,Potency,[10],28.7 µM (active)
COC(=O)[C@@H]1CC2=CC(=O)CC[C@]2(C)[C@@]23O[C@@H]2C[C@@]2(C)[C@@H](CC[C@@]24CCC(=O)O4)[C@H]13,Potency,[3],inactive
same,Potency,[4],inactive
same,Potency,[10],inactive
same,Potency,[5],inactive
